Laboratory results taken from PubChem BioAssay (NCATS).
Inconclusive results are not listed. Entries that show only a call come without a potency. Unmarked numbers belong to inactive results. The source made the active and inactive calls. Calls come from the whole dose curve; as a rule, active = well fitted cell-killing curve with a large enough effect; inconclusive = small, poorly fitted or top-dose-only effect, or effect the other way; inactive = flat fitted curve, though single readings scatter.

Legend:
Assay in all cases: Primary qHTS to identify gynecologic anti-cancer compounds using libraries of approved drugs and bioactive compounds (AID 1345084); note: nearly all actives have a fitted effect of over 55% in size
C33A = conditions: Gynecologic cancer cell panel viability, ATPlite luminescence, 48 h; series mostly up to 57.5 µM
In short: (§1)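 Cells, 1,000 per well, plated 16 h, then exposed 48 h at 37 C to compounds. Viability by ATPlite luminescence after 15 min at room temperature.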

CASKI = conditions: Gynecologic cancer cell panel viability, ATPlite luminescence, 48 h; series mostly up to 57.5 µM
In short: as §1

Es-2 = conditions: Gynecologic cancer cell panel viability, ATPlite luminescence, 48 h; series mostly up to 57.5 µM
In short: as §1

Hek293T = conditions: Gynecologic cancer cell panel viability, ATPlite luminescence, 48 h, control line for the selectivity index; series mostly up to 57.5 µM
In short: as §1

JEG-3 = conditions: Gynecologic cancer cell panel viability, ATPlite luminescence, 48 h; series mostly up to 57.5 µM
In short: as §1

OV90 = conditions: Gynecologic cancer cell panel viability, ATPlite luminescence, 48 h; series mostly up to 57.5 µM
In short: as §1

PA-1 = conditions: Gynecologic cancer cell panel viability, ATPlite luminescence, 48 h; series mostly up to 57.5 µM
In short: as §1

HeLa = conditions: Gynecologic cancer cell panel viability, ATPlite luminescence, 48 h; series mostly up to 57.5 µM
In short: as §1
Potency is the fitted concentration of half-maximal effect.

Row | SMILES | Potency (C33A) | Potency (CASKI) | Potency (Es-2) | Potency (Hek293T) | Potency (JEG-3) | Potency (OV90) | Potency (PA-1) | Potency (HeLa)
1 | Cc1nc(Nc2cnn(C3CCNCC3)c2)nc2c1N(C)C(=O)c1cc3ccccc3cc1N2C | inactive | inactive | inactive | inactive | inactive | inactive | inactive | –
2 | COc1cc(C(N)=O)nc(-c2ccccn2)c1O | inactive | – | inactive | inactive | inactive | inactive | inactive | inactive
3 | CCOc1ccc(Cc2nc(-c3c(C)nc4ccccn34)cs2)cc1 | 0.355 µM (active) | – | 0.0891 µM (active) | – | – | – | – | –
4 | O=C(O)CSc1cc(NS(=O)(=O)c2ccc(Br)cc2)c2ccccc2c1O | inactive | inactive | inactive | inactive | – | inactive | – | –
5 | COCC(=O)NC/C=C/c1ccc2ncnc(Nc3ccc(Oc4ccc(C)nc4)c(C)c3)c2c1 | inactive | – | inactive | inactive | inactive | inactive | inactive | inactive
6 | CC(=O)N1CCN(CCOc2ccc(C3CCN(C4=Nn5c(nnc5C(F)(F)F)CC4)CC3)cc2)CC1 | inactive | inactive | inactive | – | inactive | inactive | – | –
7 | COc1ccc2nc3n[nH]c(C)c3c(NCCOCCO)c2c1 | inactive | inactive | inactive | inactive | inactive | inactive | – | –
8 | CCc1cnc(N2CCC(c3nc(COc4ccc(-n5cnnn5)cc4)cs3)CC2)nc1 | inactive | inactive | – | – | inactive | inactive | inactive | inactive
9 | CCOc1cc(C(C)(C)C)ccc1C1=NC(C)(c2ccc(Cl)cc2)C(C)(c2ccc(Cl)cc2)N1C(=O)N1CCN(CCCS(C)(=O)=O)CC1 (stereo not drawn) | inactive | – | inactive | inactive | inactive | inactive | 6.31 µM (active) | inactive
10 | CC1CCC/C=C/C(=O)c2c(O)cc(O)cc2CC(=O)O1 (stereo not drawn) | 11.2 µM (active) | inactive | – | 14.1 µM (active) | 14.1 µM (active) | – | 5.62 µM (active) | –
11 | C=CC(=O)N1CCC(Oc2cc3c(Nc4ccc(Cl)c(Cl)c4F)ncnc3cc2OC)CC1 | inactive | 22.4 µM (active) | inactive | – | inactive | – | – | –
12 | CCn1nc(C2CCN(C(=O)CCO)CC2)nc1-c1cnc(N)c(-c2nnc(C(C)(C)C)o2)n1 | inactive | – | inactive | inactive | inactive | inactive | – | inactive
13 | COc1cc2c(cc1-c1c(C)noc1C)ncc1[nH]c(=O)n(C(C)c3ccccn3)c12 (stereo not drawn) | inactive | inactive | – | inactive | inactive | – | – | –
14 | Cc1c(OCc2cccc(-c3ccc(C(=O)O)cc3)c2)cc2c(c1C)C(=O)C(C1CCCC1)C2 (stereo not drawn) | inactive | – | inactive | inactive | inactive | inactive | inactive | inactive
15 | CC(C)C[C@H](C(=O)O)c1cc(-c2ccc(C(F)(F)F)cc2)cc(-c2ccc(C(F)(F)F)cc2)c1 | inactive | inactive | inactive | – | inactive | – | – | –
16 | O=C(NCCCn1ccnc1)c1cc(-c2ccco2)on1 | inactive | inactive | – | inactive | inactive | inactive | – | inactive
17 | CC(=O)Nc1nc(C)c(-c2nc(N3CCCC(O)C3)no2)s1 (stereo not drawn) | inactive | – | inactive | – | – | – | – | –
18 | C/C1=C/CCC2=CC(OC2=O)C(C)(C)/C=C/C1=O (stereo not drawn) | 10 µM (active) | 6.31 µM (active) | 8.91 µM (active) | 12.6 µM (active) | – | – | 8.91 µM (active) | –
19 | COc1cc(F)c(F)c(Nc2ccc(I)cc2F)c1NS(=O)(=O)C1(CC(O)CO)CC1 (stereo not drawn) | inactive | inactive | – | inactive | inactive | – | inactive | inactive
20 | CC(=O)Nc1cccc(-c2csc(Nc3cc(C)ccn3)n2)c1 | inactive | inactive | – | – | inactive | inactive | – | inactive
21 | CC(C)c1ccc(-c2cc(=O)c3ccccc3o2)cc1 | 11.2 µM (active) | inactive | – | – | 8.91 µM (active) | – | – | –
22 | CCCOc1ccc(CCc2nc3cc(-c4c(C)noc4C)ccc3n2CCN2CCOCC2)cc1 | inactive | – | inactive | inactive | inactive | inactive | inactive | inactive
23 | C=C1C(=O)OC2/C=C(\C)CC/C=C(\C)CC(OC(C)=O)C12 (stereo not drawn) | inactive | inactive | – | inactive | inactive | inactive | – | inactive
24 | Cc1[nH]c(/C=C2\C(=O)Nc3ccc(F)cc32)c(C)c1C(=O)NCCN1CCCC1 | inactive | inactive | inactive | inactive | inactive | inactive | – | –
25 | C=C1C(=O)O[C@@H]2/C=C(\CO)CC/C=C(/C=O)C[C@H](O)[C@@H]12 | inactive | inactive | – | – | inactive | inactive | – | inactive
